Experimental data: PubChem BioAssay (NCATS)
“And” between values parts separate entries of the source, which are not always exact repeats. Identical values can stand only once. Inconclusive results are not listed. A call without a number means that no potency is given here. A number with no mark means an inactive call. The source made the active and inactive calls. Calls come from the whole dose curve; as a rule, active = well fitted curve in the direction sought with a large enough effect; inconclusive = small, poorly fitted or top-dose-only effect, or another doubt; inactive = no such curve, though single readings can be large; an effect the other way counts as inactive or inconclusive.

What was measured:
[1] = Viability qHTS for spleen associated tyrosine kinase inhibitor (SYKi) naive MV4-11 cells (AID 1963823); settings: MV4-11 AML viability, CellTiter-Glo luminescence, 72 h; series mostly up to 45 µM; note: nearly all actives have a fitted effect of over 40% in size
Outline: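 SYK inhibitor-naive MV4-11 cells, 500 per well, exposed to compounds for 72 hr at 37 C, 5% CO2. Viability read as CellTiter-Glo luminescence after 10 min at room temperature.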

[2] = Viability qHTS for spleen associated tyrosine kinase inhibitor (SYKi) drug resistant MV4-11 cells (AID 1963824); settings: SYKi-resistant MV4-11 viability, CellTiter-Glo, 72 h; series mostly up to 45 µM; note: nearly all actives have a fitted effect of over 35% in size
Outline: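 CellTiter-Glo luminescence, read 10 min after reagent addition, reports viability after a 72 hr compound exposure. Cells are an MV4-11 line made resistant to SYK inhibition, seeded at 500 per well onto compound-containing plates.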

[3] = Cellular viability qHTS for adrenocortical cancer (ACC) cell line SW-13 (AID 1963989); settings: SW-13 ACC cells viability, CellTiter-Glo, 48 h; activity (max response): active compounds read low; note: nearly all actives have a fitted effect of over 65% in size;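 for activity (max response): cells grown in serum-free medium with ITS supplement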
Outline: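 Here, serum-free SW-13 cultures were dosed up to 46 uM. Following 48 h, ATP-dependent luminescence (CellTiter-Glo) reported viable cells, and logistic modeling produced IC50 values.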

[4] = Cellular viability qHTS for adrenocortical cancer (ACC) cell line NCI-H295R (AID 1963990); settings: CellTiter-Glo ATP luminescence, 48 h; series mostly up to 46.1 µM; note: nearly all actives have a fitted effect of over 60% in size
Outline: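 Viability of NCI-H295R after 48 h of treatment (final up to 46 uM) measured through cellular ATP luminescence.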
Potency is the fitted concentration of half-maximal effect.

SMILES	Potency [1]	Potency [2]	Potency [3]	Potency [4]	activity (max response) [3]
COc1cc(N2CCC(N)CC2)ccc1Nc1ncc(Cl)c(-c2c[nH]c3ccccc23)n1	0.0166 µM (active)	18.4 nM (active) and 37.2 nM (active)	3.16 µM (active)	0.447 µM (active)	–
c1ccc(CN(CC2=NCCN2)c2ccccc2)cc1	inactive	inactive	–	inactive	0.264%
CCCCOC(=O)c1ccc(O)cc1	inactive	inactive	–	inactive	-18.3%
CC(C)Nc1cccnc1N1CCN(C(=O)c2cc3cc(NS(C)(=O)=O)ccc3[nH]2)CC1	inactive	inactive	–	inactive	-10.3%
CC/C=C(\C(=O)N[C@@H]1C(=O)N2C(C(=O)OCOC(=O)C(C)(C)C)=C(COC(N)=O)CS[C@H]12)c1csc(N)n1	inactive	inactive	–	inactive	13.8%
CO/N=C(/C(=O)N[C@@H]1C(=O)N2C(C(=O)[O-])=C(C[n+]3ccn4ncccc43)CS[C@H]12)c1nsc(N)n1	inactive	inactive	–	inactive	-7.2%
COc1cc(N2CCN(C)CC2)ccc1Nc1ncc2c(n1)N(C)c1ccccc1C(=O)N2C	0.934 µM (active)	1.86 µM (active)	15.8 µM (active)	14.1 µM (active)	–
CCC(CC)CC1(C(=O)Nc2ccccc2SC(=O)C(C)C)CCCCC1	inactive	inactive	–	inactive	9.72%
CCCOc1ccc2c(c1)CC[C@@H]1[C@@H]2CC[C@]2(C)C(OC)CC[C@@H]12 (stereo partly specified)	inactive	inactive	–	inactive	13.8%
